DT40 TDP1 no CPT – qHTS for Inhibitors of human tyrosyl-DNA phosphodiesterase 1 (TDP1): qHTS in cells in absence of CPT; 420,000 tested, 15% active; DT40 Tdp1-/- hTDP1 cells, no CPT, ATP luminescence, 48 h; Potency, µM (titrated, usually from 46.2 µM), for inactives: top-dose activity change, negative = growth inhibition, usual class: inhibitors; further: potency means the concentration at half of the fitted maximal effect; nearly all actives have a fitted effect of over 55% in size
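Chicken DT40 Tdp1-/- cells complemented with human TDP1, screened without camptothecin (DMSO vehicle only), 400 cells/well. Compounds pin-transferred, cells incubated at 37 °C for at least 48 hr. Growth read as ATP-dependent luminescence (CellTiter-Glo, 30 min at RT).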
HT1080-NT tox – kills 2HG-producing HT-1080-NT fibrosarcoma cells | HT-1080-NT fibrosarcoma viability, CellTiter-Glo ATP luminescence, 48 h | Potency, µM (doses to about 46.1 µM), inactives show at the highest dose activity, negative = less viability, hits mostly cytotoxic | 360,000 tested, 1.6% active;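 further: NT is the 2HG producing partner of a matched IDH1 knockdown line; potency means the concentration at half of the fitted maximal effect; 0% = DMSO-treated cells and -100% = media-only wells without cells; nearly all actives have a fitted effect of over 55% in size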
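Read-out is CellTiter-Glo luminescence after 10 minutes at room temperature, following 48 hours' compound treatment of HT-1080-NT cells (750 cells/well, RPMI, 5% FBS, 37 degrees C).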
IL1B secr inh – inhibitors of inflammasome signaling (IL-1 beta secretion); activity change, % at 57.5 µM; AID 743279; 360,000 tested, 4.7% active; THP-1 LPS/ATP IL-1B secretion, AlphaLISA, 16 h; active compounds read low; in the data active means activity change below about -50%; inconclusive means mostly about -30% to -49%
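THP-1 cells pretreated 1 hr with compounds (up to 57.5 uM final), then stimulated with LPS (250 ng/mL final) plus ATP (1.25 mM final); secreted IL-1B measured by AlphaLISA after 16 hr, decreased signal indicating inhibition.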
HT1080 IDH1KD tx – toxicity to HT-1080 IDH1 knockdown cells (counter line); HT-1080 IDH1 knockdown viability, ATP luminescence, 48 h; Potency, µM (top dose mostly 46.1 µM), inactives show at the top dose activity, negative = toxicity, usual class: cytotoxic; 360,000 tested, 2% active; AID 686971;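 further: potency means the concentration at half of the fitted maximal effect; 0% = DMSO wells and -100% = cell-free medium wells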
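Viability of IDH1-knockdown HT-1080 fibrosarcoma cells was assessed by CellTiter-Glo after 48 h at 37 °C with titrated compound; concentration-effect curves were classified by fit quality and response size.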
DT40 TDP1 CPT – growth inhibition of DT40 Tdp1-/-;hTDP1 cells with camptothecin (screen for TDP1 inhibitors); Potency, µM (series often up to 46.2 µM), without a hit: at the top dose activity change, negative = growth inhibition, actives largely listed as inhibitors; chicken DT40 Tdp1-/-;hTDP1 cells + 20 nM CPT, ATP luminescence, 48 h; AID 686979; 420,000 tested, 12% active; further: potency means the concentration at half of the fitted maximal effect; nearly all actives have a fitted effect of over 55% in size
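Chicken DT40 Tdp1-/- cells complemented with human TDP1, 400 cells/well, exposed to compounds plus 20 nM camptothecin for at least 48 h at 37 C; viability read as ATP content by CellTiter-Glo luminescence.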
Active calls of the source: *; ! = not confirmed by another sample; [ ] = dose if it differs, or a comment. An excerpt weighted towards active compounds, which were near 19% of everything screened. Unless noted, the call rests on the fitted dose curve; in most records, active means well fitted curve in the direction sought with a large enough effect; inconclusive means small, poorly fitted or top-dose-only effect, or another doubt; inactive means no such curve, though single readings can be large; an effect the other way counts as inactive or inconclusive. Unless noted, on the % scale 0 is the no-effect control and ±100 the full control effect.

Screening CCc1ccc2[nH]c(O)c(N=NC3=NC(=O)CS3)c2c1 returned DT40 TDP1 no CPT 1.8µM*, HT1080-NT tox -2%, IL1B secr inh 37, HT1080 IDH1KD tx -2% and DT40 TDP1 CPT 2.6µM*.
For NC(=O)[C@@H]1CCCN1C(=O)c1cc(COc2ccc(F)cc2F)on1 the results were DT40 TDP1 no CPT 10%, HT1080-NT tox 1%, IL1B secr inh -1, HT1080 IDH1KD tx -6% and DT40 TDP1 CPT -3%.
For CSc1nnnc2ccccc12 the results were DT40 TDP1 no CPT 0%, HT1080-NT tox 2%, IL1B secr inh -3, HT1080 IDH1KD tx 13% and DT40 TDP1 CPT 11%.
For COc1cc(=O)n2c(c1C(=O)NC(C)c1ccco1)CCN(Cc1ccccc1C(F)(F)F)CC2 (centres undefined) the results were DT40 TDP1 no CPT inconclusive and DT40 TDP1 CPT -4%.
For Cc1ccccc1NC(=O)CCc1c(C)nn(-c2ccc(N3CCCCC3)nn2)c1C the results were DT40 TDP1 no CPT 21µM*!, HT1080-NT tox -6%, IL1B secr inh 1, HT1080 IDH1KD tx 9% and DT40 TDP1 CPT 16µM*.
O=C(CCCN1C(=O)c2cccc3cccc(c23)C1=O)N1CCN(c2ccccc2O)CC1 was read as DT40 TDP1 no CPT 15µM*, HT1080-NT tox -4%, IL1B secr inh -14, HT1080 IDH1KD tx 1% and DT40 TDP1 CPT inconclusive.
For Cc1ccc(OCc2cc(=O)n3c4c(sc3n2)CCCC4)c(C)c1 the results were DT40 TDP1 no CPT -1% and DT40 TDP1 CPT -9%.
COc1ccc(/C=C2\SC(=S)N(CCC(=O)NC3C=CS(=O)(=O)C3)C2=O)cc1 (centres undefined) was read as DT40 TDP1 no CPT 5%, HT1080-NT tox 19%, IL1B secr inh inconclusive, HT1080 IDH1KD tx 4% and DT40 TDP1 CPT -25%.
`CCCNC(=O)C1CCN(S(=O)(=O)c2ccc(-c3nn[nH]n3)cc2)CC1` gave DT40 TDP1 no CPT 0.01µM*, HT1080-NT tox 1%, IL1B secr inh 14, HT1080 IDH1KD tx -5% and DT40 TDP1 CPT 12µM*.
For Cc1ccc(-n2nnc(-c3nsc(NC(=O)c4cccc(Cl)c4)n3)c2C)cc1C the results were DT40 TDP1 no CPT 3.7µM* and DT40 TDP1 CPT 5.8µM*.
Screening COc1ccc(CCNC(=O)C2CCN(Cc3nc(-c4ccc(OC)c(OC)c4)oc3C)CC2)cc1OC returned DT40 TDP1 no CPT inconclusive and DT40 TDP1 CPT 2%.
Screening O=C(Nc1nc2ccccc2n1CCN1CCCCC1)C1CCCCC1 returned DT40 TDP1 no CPT inconclusive, HT1080-NT tox -10%, IL1B secr inh -22, HT1080 IDH1KD tx -9% and DT40 TDP1 CPT inconclusive.
`CCc1cc(C(=O)N/N=C/c2c(C)[nH]c3ccccc23)cs1` gave DT40 TDP1 no CPT -9%, HT1080-NT tox -12%, IL1B secr inh 11, HT1080 IDH1KD tx -14% and DT40 TDP1 CPT inconclusive.
For COc1cccc(OCC(Cn2c(C)nc3ccccc32)OC(C)=O)c1 (centres undefined) the results were DT40 TDP1 no CPT 8.2µM*, HT1080-NT tox inconclusive, IL1B secr inh -2, HT1080 IDH1KD tx inconclusive and DT40 TDP1 CPT inconclusive.
`COc1cccc(-c2nn(-c3ccccc3)cc2CN(C)Cc2c(C)nc3ccccn23)c1` gave DT40 TDP1 no CPT inconclusive, HT1080-NT tox inconclusive, IL1B secr inh 16, HT1080 IDH1KD tx inconclusive and DT40 TDP1 CPT inconclusive.
`O=C1CN(/N=C/c2ccc([N+](=O)[O-])o2)C(=O)N1` gave DT40 TDP1 no CPT 16µM*, HT1080-NT tox inconclusive, IL1B secr inh 14, HT1080 IDH1KD tx inconclusive and DT40 TDP1 CPT 21µM*.
Screening COc1ccc(C(=O)NNC(=O)CSc2nnc(C)n2C)cc1 returned DT40 TDP1 no CPT -3%, HT1080-NT tox 1%, IL1B secr inh 19, HT1080 IDH1KD tx -7% and DT40 TDP1 CPT -8%.
`Cc1ccc(/C=C/c2onc(C)c2S(=O)(=O)N2CCC(C(=O)N(CCC(C)C)Cc3ccco3)CC2)cc1` gave DT40 TDP1 no CPT 16µM* and DT40 TDP1 CPT inconclusive.
CC1CCN(CC(=O)Nc2sc3c(c2C#N)CCC3)CC1 was read as DT40 TDP1 no CPT -13%, HT1080-NT tox 19%, IL1B secr inh -18, HT1080 IDH1KD tx 21% and DT40 TDP1 CPT -4%.
Screening O=C(COc1cccnc1[N+](=O)[O-])NCCc1ccccc1 returned DT40 TDP1 no CPT -11%, HT1080-NT tox 3%, IL1B secr inh 0, HT1080 IDH1KD tx -2% and DT40 TDP1 CPT -1%.
Screening Cc1ccc(S(=O)(=O)N(C)CCCC(=O)Nc2ccncc2)cc1 returned DT40 TDP1 no CPT 13µM*, HT1080-NT tox -5%, IL1B secr inh 36, HT1080 IDH1KD tx -10% and DT40 TDP1 CPT 10µM*.
`Cc1ccc2c(c1)c(=O)c1ccccc1n2CCCC(=O)Nc1ccc(F)cc1F` gave DT40 TDP1 no CPT inconclusive and DT40 TDP1 CPT -28%.
COc1ccc(Br)cc1C1Sc2ccccc2NC2=C1C(=O)c1ccccc12 (centres undefined) was read as DT40 TDP1 no CPT 13µM* and DT40 TDP1 CPT inconclusive.
Screening CCOc1ccc(S(=O)(=O)NCC(c2ccc(N(C)C)cc2)N2CCCC2)cc1 (centres undefined) returned DT40 TDP1 no CPT 26µM* and DT40 TDP1 CPT inconclusive.
For COC(=O)c1ccc(C2NC(c3ccc4c(c3)OCO4)=CC(c3ccccc3O)N2)cc1 (centres undefined) the results were DT40 TDP1 no CPT 6.3µM* and DT40 TDP1 CPT 7.1µM*.
For O=c1[nH]c2cc([N+](=O)[O-])ccc2c2ccccc12 the results were DT40 TDP1 no CPT -21%, HT1080-NT tox -14%, IL1B secr inh -3, HT1080 IDH1KD tx inconclusive and DT40 TDP1 CPT -17%.
Screening Clc1ccc(C2Nc3cccc4cccc(c34)N2)cc1Cl returned DT40 TDP1 no CPT inconclusive, HT1080-NT tox -4%, IL1B secr inh 9, HT1080 IDH1KD tx 0% and DT40 TDP1 CPT inconclusive.
Screening COc1c(Cl)ccc(Cl)c1C(=O)NC(=S)N1CCOCC1 returned DT40 TDP1 no CPT inconclusive, HT1080-NT tox 11%, IL1B secr inh 9, HT1080 IDH1KD tx -1% and DT40 TDP1 CPT -6%.

From PubChem BioAssay
